# From PMC5540273 (PLoS ONE, 2017)
# Columns and labels:
# Conditions in all cases: concentration: 1 μM, replicates: in singlicate; n = 1
# TRPM6 = system: TRPM6
# TSSK1B = system: TSSK1B
# TSSK3 = system: TSSK3
# TTK = system: TTK
# TXK = system: TXK
# [1] = system: TYK2(JH1domain-catalytic)
# [2] = system: TYK2(JH2domain-pseudokinase)
# TYRO3 = system: TYRO3
# ULK1 = system: ULK1
# ULK2 = system: ULK2
# 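Note: KINOMEscan kinase panel screen.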
structure (smiles),measurement,setting,value
COc1ccc(CNC(=O)NC2CCN(c3ccnc(Nc4ccc(F)cc4)n3)C2)cc1 (centres unmarked) [GSK1379706],%Inh,TRPM6,4%
same,%Inh,TSSK1B,0%
same,%Inh,TSSK3,21%
same,%Inh,TTK,21%
same,%Inh,TXK,0%
same,%Inh,[1],27%
same,%Inh,[2],23%
same,%Inh,TYRO3,0%
same,%Inh,ULK1,0%
same,%Inh,ULK2,0%
CCc1ccc(-c2ccc3c(c2)-c2nn(C)cc2S(=O)(=O)N3C)cc1,%Inh,TRPM6,0%
same,%Inh,TSSK1B,0%
same,%Inh,TSSK3,0%
same,%Inh,TTK,0%
same,%Inh,TXK,0%
same,%Inh,[1],0%
same,%Inh,[2],0%
same,%Inh,TYRO3,0%
same,%Inh,ULK1,0%
same,%Inh,ULK2,0%
COC(=O)c1c(-c2ccccc2)c2cc(C)ccc2c(=O)n1Cc1ccccc1,%Inh,TRPM6,0%
same,%Inh,TSSK1B,0%
same,%Inh,TSSK3,0%
same,%Inh,TTK,5%
same,%Inh,TXK,0%
same,%Inh,[1],0%
same,%Inh,[2],0%
same,%Inh,TYRO3,0%
same,%Inh,ULK1,0%
same,%Inh,ULK2,0%
COc1cc2nccc(Nc3ccc(OCc4ccc(NC(C)=O)cc4)cc3)c2cc1OC.Cl [GW440135],%Inh,TRPM6,3%
same,%Inh,TSSK1B,0%
same,%Inh,TSSK3,26%
same,%Inh,TTK,0%
same,%Inh,TXK,6%
same,%Inh,[1],9%
same,%Inh,[2],5%
same,%Inh,TYRO3,0%
same,%Inh,ULK1,0%
same,%Inh,ULK2,0%
COc1ccc(-c2cc3c(C)nc(N)nc3n([C@H]3CC[C@H](OCCO)CC3)c2=O)cn1,%Inh,TRPM6,0%
same,%Inh,TSSK1B,2%
same,%Inh,TSSK3,0%
same,%Inh,TTK,0%
same,%Inh,TXK,2%
same,%Inh,[1],0%
same,%Inh,[2],0%
same,%Inh,TYRO3,0%
same,%Inh,ULK1,0%
same,%Inh,ULK2,0%
CCCC(=O)Nc1n[nH]c2ncc(-c3cccc4ccccc34)cc12 [SB-642057],%Inh,TRPM6,48%
same,%Inh,TSSK1B,36%
same,%Inh,TSSK3,0%
same,%Inh,TTK,0%
same,%Inh,TXK,52%
same,%Inh,[1],0%
same,%Inh,[2],38%
same,%Inh,TYRO3,0%
same,%Inh,ULK1,18%
same,%Inh,ULK2,1%
O=C(Nc1ccc2c(c1)OCO2)NC1CCN(c2ccnc(NCc3ccc(F)cc3)n2)CC1 [GSK1379859],%Inh,TRPM6,47%
same,%Inh,TSSK1B,0%
same,%Inh,TSSK3,12%
same,%Inh,TTK,0%
same,%Inh,TXK,0%
same,%Inh,[1],0%
same,%Inh,[2],0%
same,%Inh,TYRO3,0%
same,%Inh,ULK1,12%
same,%Inh,ULK2,0%
Nc1ncnc2c1ncn2-c1cccc2ccccc12 [SKF-97184],%Inh,TRPM6,39%
same,%Inh,TSSK1B,0%
same,%Inh,TSSK3,0%
same,%Inh,TTK,23%
same,%Inh,TXK,0%
same,%Inh,[1],68%
same,%Inh,[2],37%
same,%Inh,TYRO3,0%
same,%Inh,ULK1,24%
same,%Inh,ULK2,16%
Cc1nc(N(C)[C@H]2CN(C(=O)CC#N)CC[C@H]2C)c2cc[nH]c2n1,%Inh,TRPM6,0%
same,%Inh,TSSK1B,0%
same,%Inh,TSSK3,0%
same,%Inh,TTK,19%
same,%Inh,TXK,8%
same,%Inh,[1],15%
same,%Inh,[2],0%
same,%Inh,TYRO3,18%
same,%Inh,ULK1,0%
same,%Inh,ULK2,8%
Cc1cccc(-c2nc(Nc3ccc4c(cnn4C)c3)c3ccccc3n2)n1 [GW876731],%Inh,TRPM6,0%
same,%Inh,TSSK1B,3%
same,%Inh,TSSK3,0%
same,%Inh,TTK,0%
same,%Inh,TXK,10%
same,%Inh,[1],20%
same,%Inh,[2],39%
same,%Inh,TYRO3,5%
same,%Inh,ULK1,8%
same,%Inh,ULK2,13%
Nc1nc(-c2ccccc2F)c(-c2ccnc3ccccc23)s1 [GW560459],%Inh,TRPM6,32%
same,%Inh,TSSK1B,14%
same,%Inh,TSSK3,10%
same,%Inh,TTK,20%
same,%Inh,TXK,0%
same,%Inh,[1],7%
same,%Inh,[2],32%
same,%Inh,TYRO3,0%
same,%Inh,ULK1,0%
same,%Inh,ULK2,0%
O=C(NCCNc1ccnc(Nc2ccc(F)cc2)n1)Nc1ccc2c(c1)OCO2 [GSK1379882],%Inh,TRPM6,26%
same,%Inh,TSSK1B,0%
same,%Inh,TSSK3,24%
same,%Inh,TTK,15%
same,%Inh,TXK,100%
same,%Inh,[1],21%
same,%Inh,[2],28%
same,%Inh,TYRO3,0%
same,%Inh,ULK1,0%
same,%Inh,ULK2,0%
COc1cc(Nc2nccc(N3CCC(NC(=O)C4COc5ccccc5O4)C3)n2)cc(OC)c1OC (centres unmarked) [GSK1379761],%Inh,TRPM6,0%
same,%Inh,TSSK1B,0%
same,%Inh,TSSK3,9%
same,%Inh,TTK,13%
same,%Inh,TXK,10%
same,%Inh,[1],81%
same,%Inh,[2],29%
same,%Inh,TYRO3,0%
same,%Inh,ULK1,8%
same,%Inh,ULK2,0%
COc1ccc(-c2cc3c(C)nc(N)nc3n([C@H]3CC[C@H](O)CC3)c2=O)cn1,%Inh,TRPM6,0%
same,%Inh,TSSK1B,0%
same,%Inh,TSSK3,0%
same,%Inh,TTK,0%
same,%Inh,TXK,0%
same,%Inh,[1],0%
same,%Inh,[2],0%
same,%Inh,TYRO3,0%
same,%Inh,ULK1,0%
same,%Inh,ULK2,0%
Cc1ccc(Oc2ccc(Nc3ncnc4cc[nH]c34)cc2C)cn1,%Inh,TRPM6,0%
same,%Inh,TSSK1B,5%
same,%Inh,TSSK3,0%
same,%Inh,TTK,31%
same,%Inh,TXK,6%
same,%Inh,[1],22%
same,%Inh,[2],15%
same,%Inh,TYRO3,3%
same,%Inh,ULK1,11%
same,%Inh,ULK2,0%
CCC(=O)c1c(-c2ccccc2)c2cc(Cl)ccc2c(=O)n1Cc1cc(S(C)(=O)=O)n(CC(N)=O)n1,%Inh,TRPM6,0%
same,%Inh,TSSK1B,0%
same,%Inh,TSSK3,0%
same,%Inh,TTK,8%
same,%Inh,TXK,0%
same,%Inh,[1],0%
same,%Inh,[2],0%
same,%Inh,TYRO3,0%
same,%Inh,ULK1,0%
same,%Inh,ULK2,0%
CCCNC(=O)Nc1ccc(Oc2ncnc3ccn(C)c23)cc1,%Inh,TRPM6,0%
same,%Inh,TSSK1B,0%
same,%Inh,TSSK3,0%
same,%Inh,TTK,0%
same,%Inh,TXK,0%
same,%Inh,[1],13%
same,%Inh,[2],22%
same,%Inh,TYRO3,0%
same,%Inh,ULK1,14%
same,%Inh,ULK2,10%
